Assay results published in PubChem BioAssay AID540333 (Southern Research Specialized Biocontainment Screening …, 2011).
The campaign covered roughly 10,000 compounds. About 320 (3.2%) were called active. The sample holds actives, similar compounds and a random draw of the others, so the mix is not that of the screen. A number with no mark means an inactive call. Cut-off read from the data, not from the text of the source: active = CPE inhibition mostly above about 9.1% (no sharp cut-off); inactive = mostly below about 7.2%.

assay: Dengue virus cytopathic effect inhibitors, cell-based, CPE readout, HTS (AID 540333); details: Dengue virus CPE inhibition in host cells, at 20 µM; active compounds read high

| SMILES | CPE inhibition |
| --- | --- |
| COc1cc(OC)cc(-c2c(-c3ccc(F)cc3)c3cc(-c4cnc(OC)nc4)ccc3n2C)c1 | 2.91% |
| C/C(=N\NC(=O)CNc1cccc(C(F)(F)F)c1)c1ccc(Br)cc1 | 3.77% |
| Cc1ccc2nc(N3CC(=O)Nc4ccccc43)nc(-c3ccccc3)c2c1 | 1.55% |
| O=C(Nc1cc(Cl)ccc1Cl)c1ccc(-c2ccccc2)cc1 | inactive |
| Cc1onc(-c2c(F)cccc2Cl)c1C(=O)NC(=S)NCc1cccnc1 | inactive |
| O=C(OC(c1ccccc1)c1nccc2ccccc12)c1cc([N+](=O)[O-])cc([N+](=O)[O-])c1 (configuration not stated) | 0.39% |
| COC(=O)Cc1ccc2sc(-c3ccccc3)nc2c1 | inactive |
| CC(C)CC(NC(=O)c1ccc(Cl)cc1)C(=O)OCc1cc([N+](=O)[O-])cc2c1OCOC2 (configuration not stated) | 1.44% |
| CCn1c(COc2ccc(Cl)cc2)nnc1SC1CCc2ccccc2C1=O (configuration not stated) | 1.03% |
| Cc1ccccc1OCC(=O)N1N=C(c2cccnc2)CC1(O)C(F)(F)F (configuration not stated) | inactive |
| FC(F)Oc1ccccc1NC(=S)Nc1cccc(Cl)c1Cl | 0.195% |
| Cc1cc(/C=N\NC(=O)CC(=O)NC2CCCCC2)c(C)n1-c1cccc(Cl)c1Cl | 22.7% (active) |
| O=C(Nc1cc(S(=O)(=O)Nc2ccc(Cl)cc2)ccc1N1CCCCC1)c1ccc(F)cc1Cl | inactive |
| CC/C(=N\NC(=O)C(N)=O)c1ccccc1O | inactive |
| Cc1cccc(NC(=O)CN2C(=O)N/C(=C/c3cc(C)n(-c4ccncc4)c3C)C2=O)c1 | inactive |
| CC(C)CC(=O)NC1(C(F)(F)F)C(=O)N(CC(C)C)C2=C1C(=O)CC(C)(C)C2 (configuration not stated) | inactive |
| CCOC(=O)C1=C(C)N(Cc2ccccc2)C(=O)NC1c1ccccc1OS(=O)(=O)c1ccccc1[N+](=O)[O-] (configuration not stated) | 14.2% (active) |
| O=C(COC(=O)CNS(=O)(=O)c1cccc(Br)c1)Nc1ccccc1Sc1ccccc1 | inactive |
| O=C(CSc1nc2ccccc2c(=O)n1-c1ccc(F)cc1F)c1c[nH]c2ccccc12 | 2.1% |

| SMILES | CPE inhibition |
| --- | --- |
| Cc1ccc([N+](=O)[O-])cc1S(=O)(=O)NCCc1c(C)[nH]c2ccccc12 | 1.95% |
| O=C1[C@@H]2[C@@H]3C[C@@H]([C@H]4ON=C(c5ccc(Cl)cc5Cl)[C@@H]34)[C@@H]2C(=O)N1C1CCCCC1 | 14.8% (active) |
| COC(=O)c1c(NC(=O)CN2CCC3(O)CCCCC3C2c2ccc(F)cc2)sc(C)c1C (configuration not stated) | 27.5% (active) |
| CC(C)c1ccccc1NC1=CC(=O)CC(C)(C)C1 | 1.06% |
| O=C(COc1cccc2c1CCN(Cc1ccc(Br)cc1)C2=O)NCc1ccco1 | 13.9% (active) |
| O=C(CSc1ccccc1)Nc1cc(Cl)ccc1Oc1ccccc1 | 3.48% |
| Cc1cccc(-n2c(C)cc(/C=C3\C(=N)N4N=C(CC(C)C)SC4=NC3=O)c2C)c1 | 0.575% |
| COc1ccc([C@H]2CC(=O)C=C(c3cccc(OC)c3)C2)cc1 | inactive |
| S=C(NCCCNC(=S)Nc1ccccc1)Nc1ccccc1 | inactive |
| CCCCN1CC(=O)N2[C@H](c3ccc(OC)cc3)[C@@H]3C(=O)N(CC)C(=O)[C@@H]3[C@]2(C)C1=O | inactive |
| COc1ccccc1-n1cc(-c2ccc(Cl)cc2)[nH]c1=O | 0.275% |
| O=C(Nc1ccc(F)cc1F)c1cc2ncc(CCCl)cn2n1 | 0.045% |
| O=C(COC(=O)/C(=C/c1cccs1)c1cccs1)NC(c1ccccc1)c1ccccc1 | 17.2% (active) |
| Fc1cccc(NC(=S)NCCN2CCOCC2)c1 | 0.255% |
| COc1ccc(NC(=O)Nc2cccc([N+](=O)[O-])c2)cc1Cl | 0.865% |
| O=S(=O)(c1ccc(-c2csc(Nc3ccc(F)cc3)n2)cc1)N1CCCC1 | 2.46% |
| COC(=O)c1c(NC(=O)COC(=O)[C@@H](NS(=O)(=O)c2ccccc2)C(C)C)sc2c1CCC2 | 24% (active) |
| NS(=O)(=O)c1ccc(CCNC(=O)c2cc(-c3ccccc3)nc3ccccc23)cc1 | inactive |
| O=C(NC1CCCC1)C(NS(=O)(=O)c1ccc(Br)s1)c1ccccc1 (configuration not stated) | 0.805% |

| SMILES | CPE inhibition |
| --- | --- |
| CCOC(=O)C(=CNc1cc(C)ccn1)C(=O)OCC | inactive |
| COc1ccc2[nH]c(=O)c(CN(Cc3cccs3)C(=S)Nc3cccc(C)c3)cc2c1 | 9.5% (active) |
| O=C(NC(=S)Nc1nc2c(s1)CCCC2)c1ccc(C(=O)c2ccccc2)cc1 | 11.3% (active) |
| C[C@@]12C(=O)Nc3ccc(F)cc3C(=O)N1[C@H]1c3cc(Br)ccc3OC[C@@H]1[C@@H]2c1ccccc1 | 6.78% |
| Cc1nc2ccc(C(=O)O)cc2nc1C | 0.025% |
| CCOC(=O)/C(N=Nc1sc(C(=O)OC)c(C)c1C(=O)OCC)=C(\O)CCl | 0.165% |
| N#C/C(=C\c1ccc(OC(=O)c2ccc(Br)s2)cc1)c1nc2ccccc2[nH]1 | 8.02% |
| Cc1cc(C)c(-c2csc(NC(=O)c3n[nH]c(=O)c4ccccc34)n2)c(C)c1 | 2.35% |
| Cc1cc(C)cc(NC(=O)CSc2nc3c(oc4ccccc43)c(=O)n2-c2ccccc2)c1 | 0.68% |
| CCN1C(=O)[C@@H]2[C@@H](c3ccc(SC4CCCCC4)cc3)N3CCC[C@@]3(C(=O)OC)[C@@H]2C1=O | 0.855% |
| CNC(=S)Nc1cc(Cl)ccc1Oc1ccccc1 | 0.98% |
| CN(CC(=O)Nc1ccc(S(=O)(=O)N2CCCC2)cc1)Cc1ccc(Cl)cc1 | 0.055% |
| Cn1cnnc1SC1c2cccc3cccc(c23)C1NS(=O)(=O)c1ccccc1 (configuration not stated) | 0.485% |
| CCOC(=O)c1sc(NC(=S)NC(=O)c2ccccc2)c(C(=O)OCC)c1C | 3.5% |
| Cc1ccc(NC(=O)c2ccc(NCCN)c([N+](=O)[O-])c2)cc1Cl | 0.22% |
| C=CCn1c(C)cc(C(=O)COC(=O)[C@@H](NC(=O)c2ccccc2Cl)C(C)C)c1C | inactive |
| CCOc1ccccc1NC(=O)C(OC(=O)c1ccccc1NS(=O)(=O)c1cccs1)c1ccccc1 (configuration not stated) | 1.08% |
| COc1cc(NC(=S)NC(=O)CC(C)C)ccc1NC(=O)c1cc2ccccc2o1 | 0.02% |
| Cc1nn(-c2ccccc2)c(Cl)c1/C=N/NC(=O)c1cccnc1 | 4.37% |
